# Tested on: VDR:RXRa (NR concentration 270 nM, RXRa partner concentration 90 nM)
# Test: PBM binding z-score (relative to random genomic background probes); higher = stronger binding; sequences stand for … in GC…GCGATTGACAGCGTAGAATGAAGG
# Description: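 Protein-binding microarray (Agilent 4x180K custom design, double-stranded 60-nt probes: 5' GC cap, 34-nt variable region, 24-nt constant primer region; full probe sequence given). Purified or IVT nuclear receptor:RXRα heterodimers (3:1 NR:RXRα, mostly 270:90 nM) or homodimers were incubated for 1 h in PBS with 2% milk and no ligand, then detected with Alexa488 antibodies. Fluorescence from o1-orientation probes (~5 replicates averaged) was converted to z-scores against 500 random hg19 background probes. Variable regions are seed direct-repeat (DR0–DR5) sites, all their single-nucleotide variants and half-site ablations.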
row,Sequence,PBM binding z-score
1,AGAATGAGATTAAGATCAGGGAAACAGAATACAT,-0.149
2,ATCTCTAGGTAATGATAGTTCAGTGAATGCAAAT,0.849
3,CATACAGGGTCAGCTAGGCGAGAGTAGGGACGGC,2.57
4,AGAATGAGGTTATCAAGATCAGGGAATTGCGGTC,2.56
5,CGTCAAAGTTCAACTAAGGTAGCGTAAAGCACGC,4.35
6,ATCTCTAGCTAACCAAGTTCAGTGAATGCCGAAC,1.42
7,CCTACTGGGCCATCACGTCATTGATATCAACGTT,-0.314
8,GGTAGCAGGCCATTTGGGTCACTCAATGACGGGC,1.14
9,CAAACTGGGTCAAGAGGTCAAAGTCCGCTTCCCG,6.19
10,GCTTGTAGATCAAGGTGAAGAAAGACTAAGCTAA,-0.394
11,TCGAGTTGGTCACGGAGGTCACACACGACGGGTA,5.91
12,ACTGGTTGGTCAGCTGAGGTCACACACAATTCGG,4.57
13,GCGGCTGGGGCATCAGCAGGTTACCATAACTTAA,-0.259
14,GCTAGTTGGTCAGTAAAAGGTCACTCACCGGTCG,3.51
15,AATAGAGGGTCACTAGGCCAGAGTAGGTACGAAT,2.75
16,TCTATTAGTTGAAGGGAAACCGACGAGTCCGTTT,0.851
17,ACTGGCAGGCCAAGTTTGGGTCACTCAAACAAAG,0.456
18,CCGACTGGGGCAAGGTTGCCATAACGCACAGCCA,-0.351
19,CCTACGGGGCCAAAAAGGTCATTGATGCCGATAA,5.88
20,GCTAGCAGGGCATTTGGGTCACTCAATGACGGGC,2.15

row,Sequence,PBM binding z-score
1,ACTATTAGTTGACTTAGTGCAACCGATACGACGC,0.264
2,ACAGACAGGTGAGTGAACGTAACTCAGCTGGACG,-0.318
3,TCATATAGGTAGTACAGGTGAAAGTCGGCATCTA,0.794
4,CCTAGTTGGTCAGGATGTCACACACCGGATATGA,0.176
5,ACTAGTTTGTCAGCTGAGGTCACACACAATTCGG,4.34
6,ATCGAAAGGTCGAGCTGAGTATAGAGAAAGGGAA,2.53
7,CAAACTAGGTCAATGTCAAAGTCGGTTTGTGCCA,1.58
8,CCTTACGGGTCCAGGTTATAGCACGGGTGGTACG,-0.152
9,CGTCAAAGTTCAACTAAGGTAATGTAAAGCACGC,4.8
10,CCTCGGAGGACAACAGGAGGTGAGAGCTGCCAGA,-0.342
11,TCTTGTAGATCAAGGAGGTTAAGAAAGCCTGAGT,1.26
12,GCCCGGAGGACAAGGTCAGAGCTTTGTCCGTAGA,1.11
13,TTGAGTAGGTTAGTCGGGGCATTCAGCCAACATA,2.47
14,CGAACTAGGTCATTGACTGGACAGTGAATAGTAA,1.68
15,GACACAGGGTCAAGGCCAGAGTACGCGTATTGAT,4.36
16,ATCTCTACGTAAAAGTTCAGTGAATCCCGAGGAT,1.1
17,ACTAGTTGGTCATCTGAGGTCACACACAATTCGG,5.04
18,AGAATGAGGTTATTTAGATCAGGGAATTGCGGTC,1.88
19,CGAACTAGGTTAGAACAGGACAGTGAAGGATGAT,-0.215
20,ACTAGTTGGTCAGCTGAGGTCATACACAATTCGG,4.73
